# Of roughly 8,800 targets only a part is listed; those with a hit were picked by preference. About 0.5% of all pairs of compound and target were hits. Values without a mark were called inactive.
# Legend:
# Assay in all cases: log2 fold change, soluble protein after heating vs DMSO (PISA); higher = thermal stabilisation; K562 lysate, 10 uM; active = over 0.2 and 3.5 SD of the protein, either way, in both replicates (recomputed)
# alvocidib = compound: CN1CC[C@H](c2c(O)cc(O)c3c(=O)cc(-c4ccccc4Cl)oc23)[C@H](O)C1 [alvocidib]
# In short: (§1)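 Log-two fold change in thermal stability relative to solvent controls is reported from duplicates. For each sample, crude K562 extract from dounce-homogenised pellets in PBS pH 7.4 with 1 mM MgCl2, at 1 mg/mL protein, was treated with 10 μM compound for 30 min. Aliquots heated for 3 min across 48°C-58°C were pooled, brought to 0.5% NP-40 at 4°C and cleared at 21,000xg for 90 min. The supernatant was quantified by TMTpro 16plex LC-MS/MS with channel sums equalised.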
# Tubastatin A = compound: CN1CCc2c(c3ccccc3n2Cc2ccc(C(=O)NO)cc2)C1 [Tubastatin A]
# In short: as §1
# [1] = compound: CNC(=O)C1=CC=CC=C1NC2=NC(=NC=C2Cl)NC3=C(C=C(C=C3)N4CCOCC4)OC
# In short: as §1
# defactinib = compound: CNC(=O)c1ccc(Nc2ncc(C(F)(F)F)c(NCc3nccnc3N(C)S(C)(=O)=O)n2)cc1 [defactinib]
# In short: as §1
# [2] = compound: CNc1nc(-c2ccc3c(N)n[nH]c3c2)cc(N2C[C@@H](C(=O)NC3CCCCC3)CC[C@H]2C)n1
# In short: as §1
# encorafenib = compound: COC(=O)N[C@@H](C)CNc1nccc(-c2cn(C(C)C)nc2-c2cc(Cl)cc(NS(C)(=O)=O)c2F)n1 [encorafenib]
# In short: as §1
# [3] = compound: COC(=O)[C@H](CCSC)NC(=O)C1=C(C=C(C=C1)NC[C@H](CS)N)C2=CC=CC=C2
# In short: as §1
# alisertib = compound: COc1cc(Nc2ncc3c(n2)-c2ccc(Cl)cc2C(c2c(F)cccc2OC)=NC3)ccc1C(=O)O [alisertib]
# In short: as §1
# [4] = compound: COc1cc2nc(-c3cc(F)ccc3O)nc(N[C@@H]3CNC[C@H]3C(C)(C)O)c2cc1OC
# In short: as §1
# gefitinib = compound: COc1cc2ncnc(Nc3ccc(F)c(Cl)c3)c2cc1OCCCN1CCOCC1 [gefitinib]
# In short: as §1
# lapatinib = compound: CS(=O)(=O)CCNCc1ccc(-c2ccc3ncnc(Nc4ccc(OCc5cccc(F)c5)c(Cl)c4)c3c2)o1 [lapatinib]
# In short: as §1
# pictilisib = compound: CS(=O)(=O)N1CCN(Cc2cc3nc(-c4cccc5[nH]ncc45)nc(N4CCOCC4)c3s2)CC1 [pictilisib]
# In short: as §1
# crizotinib = compound: C[C@@H](Oc1cc(-c2cnn(C3CCNCC3)c2)cnc1N)c1c(Cl)ccc(F)c1Cl [crizotinib]
# In short: as §1
# [5] = compound: C[C@H](C1=CC=C(C=C1)C(=O)NC2=C3C=CNC3=NC=C2)N
# In short: as §1
# duvelisib = compound: C[C@H](Nc1ncnc2nc[nH]c12)c1cc2cccc(Cl)c2c(=O)n1-c1ccccc1 [duvelisib]
# In short: as §1
# gandotinib = compound: Cc1cc(Nc2cc(CN3CCOCC3)c3nc(C)c(Cc4ccc(Cl)cc4F)n3n2)n[nH]1 [gandotinib]
# In short: as §1
# tozasertib = compound: Cc1cc(Nc2cc(N3CCN(C)CC3)nc(Sc3ccc(NC(=O)C4CC4)cc3)n2)n[nH]1 [tozasertib]
# In short: as §1
# doramapimod = compound: Cc1ccc(-n2nc(C(C)(C)C)cc2NC(=O)Nc2ccc(OCCN3CCOCC3)c3ccccc23)cc1 [doramapimod]
# In short: as §1
# bafetinib = compound: Cc1ccc(NC(=O)c2ccc(CN3CC[C@H](N(C)C)C3)c(C(F)(F)F)c2)cc1Nc1nccc(-c2cncnc2)n1 [bafetinib]
# In short: as §1
# [6] = compound: Cc1cccc(CC(=O)N2CCc3c2ccc(-c2cn(C)c4ncnc(N)c24)c3F)n1
# In short: as §1
# UniProt Q9H7Z7, sequence (Q9H7Z7 whole entry, looked up): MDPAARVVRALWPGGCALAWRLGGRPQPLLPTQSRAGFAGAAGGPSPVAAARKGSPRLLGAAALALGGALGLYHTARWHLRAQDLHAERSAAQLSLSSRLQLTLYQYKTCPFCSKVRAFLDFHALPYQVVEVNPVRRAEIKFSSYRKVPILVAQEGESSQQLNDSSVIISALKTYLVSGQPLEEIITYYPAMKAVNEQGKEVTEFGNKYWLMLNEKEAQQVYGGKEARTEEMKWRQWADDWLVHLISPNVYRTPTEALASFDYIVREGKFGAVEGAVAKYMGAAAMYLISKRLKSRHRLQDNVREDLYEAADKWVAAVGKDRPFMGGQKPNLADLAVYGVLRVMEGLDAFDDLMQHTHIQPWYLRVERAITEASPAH
# UniProt Q13362, sequence (Q13362 whole entry, looked up): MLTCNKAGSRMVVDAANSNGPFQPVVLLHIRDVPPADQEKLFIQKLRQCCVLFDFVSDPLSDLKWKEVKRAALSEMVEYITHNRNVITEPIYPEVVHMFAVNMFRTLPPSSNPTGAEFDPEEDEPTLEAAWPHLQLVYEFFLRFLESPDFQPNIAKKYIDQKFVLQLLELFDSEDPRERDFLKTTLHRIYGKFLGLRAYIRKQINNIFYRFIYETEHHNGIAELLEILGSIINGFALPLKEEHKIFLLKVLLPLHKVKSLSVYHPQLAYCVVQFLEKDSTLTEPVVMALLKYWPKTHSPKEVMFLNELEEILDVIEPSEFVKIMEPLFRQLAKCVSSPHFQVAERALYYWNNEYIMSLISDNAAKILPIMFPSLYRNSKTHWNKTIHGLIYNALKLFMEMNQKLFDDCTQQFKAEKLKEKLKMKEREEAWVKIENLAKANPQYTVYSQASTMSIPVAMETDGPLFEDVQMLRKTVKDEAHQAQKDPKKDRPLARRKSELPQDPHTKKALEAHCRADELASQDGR
# UniProt O43175, sequence (O43175 whole entry, looked up): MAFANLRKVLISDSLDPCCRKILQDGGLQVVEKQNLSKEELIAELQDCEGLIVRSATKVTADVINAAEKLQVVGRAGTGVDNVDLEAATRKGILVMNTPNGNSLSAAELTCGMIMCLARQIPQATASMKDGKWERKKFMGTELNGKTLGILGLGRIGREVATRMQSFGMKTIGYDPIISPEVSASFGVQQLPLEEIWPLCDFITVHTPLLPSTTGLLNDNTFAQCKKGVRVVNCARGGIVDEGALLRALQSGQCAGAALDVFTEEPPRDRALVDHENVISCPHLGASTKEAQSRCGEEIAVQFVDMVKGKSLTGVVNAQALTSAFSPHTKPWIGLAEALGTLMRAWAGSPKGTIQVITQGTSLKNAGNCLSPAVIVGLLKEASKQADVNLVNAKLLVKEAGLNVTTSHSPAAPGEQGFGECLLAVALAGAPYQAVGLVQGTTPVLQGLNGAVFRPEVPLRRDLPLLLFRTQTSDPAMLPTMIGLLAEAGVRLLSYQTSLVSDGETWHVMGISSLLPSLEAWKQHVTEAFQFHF
# UniProt Q9Y6I8, sequence (Q9Y6I8 whole entry, looked up): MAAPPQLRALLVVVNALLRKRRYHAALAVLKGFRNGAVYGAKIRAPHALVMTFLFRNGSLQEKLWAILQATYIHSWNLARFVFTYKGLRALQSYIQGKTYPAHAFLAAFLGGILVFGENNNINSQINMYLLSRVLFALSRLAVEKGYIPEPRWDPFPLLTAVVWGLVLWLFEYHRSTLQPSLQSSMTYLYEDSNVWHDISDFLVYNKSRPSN
# UniProt Q9BTU6, sequence (Q9BTU6 whole entry, looked up): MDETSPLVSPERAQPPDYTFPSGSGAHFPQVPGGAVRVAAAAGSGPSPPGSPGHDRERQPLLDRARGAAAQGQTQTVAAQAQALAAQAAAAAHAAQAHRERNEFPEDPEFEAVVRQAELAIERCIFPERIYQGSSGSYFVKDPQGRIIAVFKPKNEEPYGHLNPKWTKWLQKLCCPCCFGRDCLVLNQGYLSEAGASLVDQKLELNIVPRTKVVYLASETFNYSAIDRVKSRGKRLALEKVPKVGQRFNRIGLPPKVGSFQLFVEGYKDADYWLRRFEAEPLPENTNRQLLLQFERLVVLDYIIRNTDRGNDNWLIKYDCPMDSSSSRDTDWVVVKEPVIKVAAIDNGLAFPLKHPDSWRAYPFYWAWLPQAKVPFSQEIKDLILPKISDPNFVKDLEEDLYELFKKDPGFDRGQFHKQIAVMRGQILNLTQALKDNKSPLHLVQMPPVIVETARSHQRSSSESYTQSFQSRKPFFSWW
# UniProt O00764, sequence (O00764 whole entry, looked up): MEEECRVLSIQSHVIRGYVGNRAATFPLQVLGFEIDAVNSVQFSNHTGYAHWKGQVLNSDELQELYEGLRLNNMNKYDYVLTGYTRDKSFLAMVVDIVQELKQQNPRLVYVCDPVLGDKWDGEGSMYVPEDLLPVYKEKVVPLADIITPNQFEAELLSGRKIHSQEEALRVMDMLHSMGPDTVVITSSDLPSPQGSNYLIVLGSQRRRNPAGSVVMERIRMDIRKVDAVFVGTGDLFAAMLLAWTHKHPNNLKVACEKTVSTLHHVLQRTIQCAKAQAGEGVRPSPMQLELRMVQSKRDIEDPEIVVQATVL
# UniProt Q9Y244, sequence (Q9Y244 whole entry, looked up): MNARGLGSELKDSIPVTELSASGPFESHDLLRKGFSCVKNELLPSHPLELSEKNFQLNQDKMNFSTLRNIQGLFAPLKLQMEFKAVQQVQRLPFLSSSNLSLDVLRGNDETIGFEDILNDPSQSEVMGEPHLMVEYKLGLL
# UniProt O94913, sequence (O94913 whole entry, looked up): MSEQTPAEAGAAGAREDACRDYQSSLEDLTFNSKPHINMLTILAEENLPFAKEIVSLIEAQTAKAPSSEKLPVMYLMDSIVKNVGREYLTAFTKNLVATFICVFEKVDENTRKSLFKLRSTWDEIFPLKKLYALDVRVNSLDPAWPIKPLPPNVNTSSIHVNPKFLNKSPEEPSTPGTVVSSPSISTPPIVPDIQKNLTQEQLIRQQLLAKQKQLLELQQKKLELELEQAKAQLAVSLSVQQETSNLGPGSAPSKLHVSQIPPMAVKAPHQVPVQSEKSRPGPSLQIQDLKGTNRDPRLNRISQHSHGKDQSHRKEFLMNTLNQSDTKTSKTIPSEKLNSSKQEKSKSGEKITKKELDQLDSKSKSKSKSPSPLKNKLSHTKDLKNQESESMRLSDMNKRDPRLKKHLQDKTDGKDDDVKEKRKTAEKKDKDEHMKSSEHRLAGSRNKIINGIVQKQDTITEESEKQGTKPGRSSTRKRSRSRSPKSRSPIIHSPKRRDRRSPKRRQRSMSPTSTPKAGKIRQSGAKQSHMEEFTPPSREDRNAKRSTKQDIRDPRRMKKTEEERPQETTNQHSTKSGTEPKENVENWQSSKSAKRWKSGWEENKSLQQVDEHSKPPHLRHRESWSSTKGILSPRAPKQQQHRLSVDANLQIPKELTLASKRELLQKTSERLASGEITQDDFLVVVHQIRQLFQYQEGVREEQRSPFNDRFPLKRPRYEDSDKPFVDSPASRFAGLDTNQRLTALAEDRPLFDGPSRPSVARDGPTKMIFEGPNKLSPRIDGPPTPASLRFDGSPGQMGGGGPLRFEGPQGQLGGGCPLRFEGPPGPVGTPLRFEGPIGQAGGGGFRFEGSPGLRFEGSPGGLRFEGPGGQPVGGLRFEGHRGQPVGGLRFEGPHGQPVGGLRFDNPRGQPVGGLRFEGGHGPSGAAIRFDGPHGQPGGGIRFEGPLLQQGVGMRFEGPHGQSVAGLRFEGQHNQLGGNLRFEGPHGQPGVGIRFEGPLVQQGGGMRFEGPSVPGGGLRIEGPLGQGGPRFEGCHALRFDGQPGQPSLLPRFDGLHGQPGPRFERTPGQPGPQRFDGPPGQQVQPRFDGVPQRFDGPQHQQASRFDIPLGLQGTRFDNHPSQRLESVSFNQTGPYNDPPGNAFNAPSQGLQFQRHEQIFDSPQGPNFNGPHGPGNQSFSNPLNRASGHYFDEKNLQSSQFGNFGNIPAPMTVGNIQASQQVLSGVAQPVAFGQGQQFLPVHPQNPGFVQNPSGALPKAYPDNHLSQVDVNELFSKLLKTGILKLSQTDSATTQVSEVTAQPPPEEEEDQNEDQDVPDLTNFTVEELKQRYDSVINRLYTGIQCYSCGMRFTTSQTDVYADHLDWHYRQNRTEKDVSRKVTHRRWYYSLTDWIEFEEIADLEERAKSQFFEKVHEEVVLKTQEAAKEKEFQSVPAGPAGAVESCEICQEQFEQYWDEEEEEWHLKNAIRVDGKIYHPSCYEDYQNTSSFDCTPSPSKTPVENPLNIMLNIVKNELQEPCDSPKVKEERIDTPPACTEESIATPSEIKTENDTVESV
# UniProt Q53EL6, sequence (Q53EL6 whole entry, looked up): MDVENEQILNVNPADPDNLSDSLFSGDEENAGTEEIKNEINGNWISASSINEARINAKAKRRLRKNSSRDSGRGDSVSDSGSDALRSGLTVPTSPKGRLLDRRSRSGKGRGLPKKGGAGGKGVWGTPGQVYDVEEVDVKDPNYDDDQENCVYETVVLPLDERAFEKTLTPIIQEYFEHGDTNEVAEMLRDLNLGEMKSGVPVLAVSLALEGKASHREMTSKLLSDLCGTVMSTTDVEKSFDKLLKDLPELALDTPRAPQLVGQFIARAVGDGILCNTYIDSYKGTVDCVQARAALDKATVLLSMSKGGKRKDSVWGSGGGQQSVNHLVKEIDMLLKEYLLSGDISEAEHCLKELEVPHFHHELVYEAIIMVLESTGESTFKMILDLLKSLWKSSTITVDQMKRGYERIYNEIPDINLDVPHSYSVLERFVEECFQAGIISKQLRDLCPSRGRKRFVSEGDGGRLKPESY
Target,log2 fold change (alvocidib),log2 fold change (Tubastatin A),log2 fold change [1],log2 fold change (defactinib),log2 fold change [2],log2 fold change (encorafenib),log2 fold change [3],log2 fold change (alisertib),log2 fold change [4],log2 fold change (gefitinib),log2 fold change (lapatinib),log2 fold change (pictilisib),log2 fold change (crizotinib),log2 fold change [5],log2 fold change (duvelisib),log2 fold change (gandotinib),log2 fold change (tozasertib),log2 fold change (doramapimod),log2 fold change (bafetinib),log2 fold change [6]
PDXK (UniProt O00764),-0.031,-0.005,0.027,0.047,0.06,-0.032,-0.012,-0.038,0.016,-0.022,-0.026,0.014,0.004,-0.134,0.041,0.109,-0.014,-0.072,0.046,0.083
PTGES2 (UniProt Q9H7Z7),0.015,-0.169,0.122,-0.075,0.322,-0.127,0.098,-0.026,-0.248,0.245,0.637 (active),0.153,-0.052,-0.013,0.029,0.236,0.329,0.341,0.176,0.009
PXMP4 (UniProt Q9Y6I8),0,-0.015,0.012,-0.028,0.736 (active),0.033,0.092,-0.039,-0.009,-0.039,-0.071,0.066,-0.29,-0.068,-0.112,-0.221,-0.034,0.238,-0.148,0.194
POLR2G (UniProt P62487),-0.034,0.012,0.038,0.027,0.019,0.007,-0.032,0.016,0.017,-0.01,-0.001,-0.048,0.016,-0.04,0.03,-0.002,-0.04,-0.011,0.004,-0.006
PHGDH (UniProt O43175),0.028,-0.415 (active),-0.081,0.022,0.018,0.006,-0.439 (active),0.004,0.006,-0.016,-0.053,0.005,0,0.076,0,-0.071,0.019,-0.039,0.032,-0.055
PDCD4 (UniProt Q53EL6),0.01,-0.033,0.017,0.002,0.019,0.019,-0.034,-0.005,0.015,-0.003,-0.026,-0.003,-0.055,-0.051,-0.022,0.009,-0.002,0.011,-0.038,0.062
PRKACA (UniProt P17612),-0.118,0.008,0.034,0.177,0.082,-0.052,-0.059,0.027,0.558 (active),-0.01,-0.008,-0.012,0.022,-0.159,-0.059,0.115,-0.12,-0.113,-0.073,0.151
POMP (UniProt Q9Y244),0.072,-0.061,0.035,0.024,-0.03,0.074,-0.002,-0.013,-0.033,-0.093,0.048,0.031,-0.054,0.221,0.11,-0.063,0.022,0.038,0.017,-0.038
PI4K2A (UniProt Q9BTU6),-0.006,-0.037,0.021,-0.023,0.012,0.022,-0.092,-0.008,-0.056,0.021,-0.02,-0.036,0.003,-0.006,0.054,-0.03,-0.025,-0.008,0.008,0.014
PCF11 (UniProt O94913),-0.018,-0.12,0.002,0.041,0.078,0.036,-0.021,0.009,0.042,0.002,-0.017,-0.014,-0.018,0.058,0.005,-0.086,-0.004,-0.031,-0.021,-0.017
PPP2R5C isoform 5 (UniProt Q13362),0.016,-0.018,0.012,0.029,-0.048,0.029,-0.039,0.002,-0.014,0.004,-0.03,0.01,0.004,0.069,0.02,-0.08,0.054,-0.005,-0.001,-0.036
PI4KA (UniProt P42356),-0.006,-0.165,0.035,0.006,-0.029,0.026,-0.005,0.028,0.019,0,-0.03,0.097,-0.005,-0.043,0.189,-0.033,0.013,-0.002,-0.075,0.073
